# According to PubChem BioAssay (NCI):
# This is part of a sample that, as a whole, favours compounds with a hit. Of some 83,000 tested, about 20% had one in any assay.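 Negative percent growth values reflect cell death: -40 means 40% of the cells present at the start died, and -100 means all died.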 A number with no mark means an inactive call. Activity calls are given as the source filed them. How the source made its calls: active means growth percent below 10; inactive means the rest.
# Key:
# Experiment in all cases: NCI-60 one-dose screen, 48 h (100 = growth as untreated, 0 = no growth, -100 = all killed)
# Conditions in all cases: 10 µM unless noted
# MOLT-4 leukemia = tested on: MOLT-4 leukemia
# SR leukemia = tested on: SR leukemia
# RPMI-8226 leukemia = tested on: RPMI-8226 leukemia
# OVCAR-8 ovarian = tested on: OVCAR-8 ovarian
# OVCAR-5 ovarian = tested on: OVCAR-5 ovarian
# OVCAR-4 ovarian = tested on: OVCAR-4 ovarian
# SK-OV-3 ovarian = tested on: SK-OV-3 ovarian
# IGROV1 ovarian = tested on: IGROV1 ovarian
# OVCAR-3 ovarian = tested on: OVCAR-3 ovarian
# HS 578T breast = tested on: HS 578T breast
# NCI/ADR-RES ovarian = tested on: NCI/ADR-RES ovarian
# T-47D breast = tested on: T-47D breast
# BT-549 breast = tested on: BT-549 breast
# MDA-MB-435 melanoma = tested on: MDA-MB-435 melanoma
# SW-620 colon = tested on: SW-620 colon
# MCF7 breast = tested on: MCF7 breast
# HCT-116 colon = tested on: HCT-116 colon
# HCC-2998 colon = tested on: HCC-2998 colon
# KM12 colon = tested on: KM12 colon
SMILES,growth (MOLT-4 leukemia),growth (SR leukemia),growth (RPMI-8226 leukemia),growth (OVCAR-8 ovarian),growth (OVCAR-5 ovarian),growth (OVCAR-4 ovarian),growth (SK-OV-3 ovarian),growth (IGROV1 ovarian),growth (OVCAR-3 ovarian),growth (HS 578T breast),growth (NCI/ADR-RES ovarian),growth (T-47D breast),growth (BT-549 breast),growth (MDA-MB-435 melanoma),growth (SW-620 colon),growth (MCF7 breast),growth (HCT-116 colon),growth (HCC-2998 colon),growth (KM12 colon)
CCOC(=O)c1cncn1C(C)c1ccccc1 (stereo not given),94.5%,90.2%,105%,102%,105%,109%,103%,107%,109%,97.2%,109%,105%,100%,108%,115%,114%,106%,118%,104%
CN1CCC2(CC1)C(C#N)C(=O)NC(=O)C2C#N (stereo not given),100%,86.5%,109%,99%,104%,97.3%,110%,123%,117%,113%,113%,107%,103%,97.6%,108%,88.6%,93.3%,–,126%
S=P(SP(=S)(c1ccccc1)c1ccccc1)(c1ccccc1)c1ccccc1,98.3%,93.7%,87.7%,104%,95.2%,111%,106%,119%,104%,93.8%,104%,103%,109%,97.5%,99.3%,112%,109%,–,105%
CCN1C(=O)NC(=O)C(C)(N2C(=O)c3c(F)c(F)c(F)c(F)c3C2=O)C1=O (stereo not given),-51.3% (active),-64.6% (active),2.56% (active),3.31% (active),42.7%,1.91% (active),96.9%,-58.8% (active),-89.9% (active),12.1%,17.9%,23.5%,35.9%,21.6%,-77.9% (active),13.3%,-38.8% (active),40.8%,-59.7% (active)
C#COc1cccc(Nc2ncnc3cc(NC(=O)CF)ccc23)c1,5.47% [6.25 µM] (active),20.9% [6.25 µM],62.4% [6.25 µM],42.5% [6.25 µM],87.2% [6.25 µM],75% [6.25 µM],34.8% [6.25 µM],52.4% [6.25 µM],12% [6.25 µM],44.2% [6.25 µM],35.3% [6.25 µM],40.9% [6.25 µM],28% [6.25 µM],-34.2% [6.25 µM] (active),25.8% [6.25 µM],30.6% [6.25 µM],19% [6.25 µM],63.8% [6.25 µM],28.6% [6.25 µM]
CC[C@H](C)[C@H](NC(=O)c1cnccn1)C(=O)N(C)[C@H](C[C@@H](OC(C)=O)c1nc(C(=O)N[C@@H](Cc2ccccc2)C[C@H](C)C(=O)OC)cs1)C(C)C,17.9%,15.9%,22.5%,15.2%,42.4%,45.9%,20.6%,32%,-10.2% (active),11.9%,14.4%,61.2%,-7.25% (active),-37.6% (active),23.6%,15.5%,-9.21% (active),22.3%,3.34% (active)
OCCN=Cc1c[nH]c2ccccc12,101%,95.4%,120%,100%,91%,94%,98.6%,104%,97.7%,97.5%,100%,94.5%,107%,103%,93.3%,93%,96.7%,–,102%
